For seven compounds, inhibition results are on record in ChEMBL document CHEMBL1961873, “Compounds: GSK PKIS; Assays: Nanosyn kinase panel” (2012).

The test system of assay [1] is Tyrosine-protein kinase ABL1 (Homo sapiens), P00519 [T315I]. The conditions noted are these: at 1 µM.
Assay [2] has as its system Tyrosine-protein kinase ABL1 (Homo sapiens), P00519 [Y253F]. The conditions noted are these: at 0.1 µM.
Assay [3] shares this test system. The conditions noted are these: at 1 µM.
The target in assay [4] is Tyrosine-protein kinase ABL1 (Homo sapiens) (UniProt P00519). The conditions noted are these: at 0.1 µM.
For assay [5] the target is unchanged. Conditions: at 1 µM.
The target in assay [6] is ALK tyrosine kinase receptor (Homo sapiens) (UniProt Q9UM73). Conditions: at 0.1 µM.
Assay [7] shares this target. The conditions noted are these: at 1 µM.
For assay [8], the target named is Tyrosine-protein kinase ABL2 (Homo sapiens) (UniProt P42684). Conditions: at 0.1 µM.
Assay [9] has the same target. The conditions noted are these: at 1 µM.
The target of assay [10] is Tyrosine-protein kinase receptor UFO (Homo sapiens) (UniProt P30530). Conditions: at 0.1 µM.
Assay [11] shares this target. The conditions noted are these: at 1 µM.
In assay [12] the target is Tyrosine-protein kinase Blk (Homo sapiens) (UniProt P51451). The conditions noted are these: at 0.1 µM.
For assay [13] the target is unchanged. The conditions noted are these: at 1 µM.
Assay [14] has as its target T1, Cytoplasmic tyrosine-protein kinase BMX (Homo sapiens) (UniProt P51813).
T1 sequence (whole entry): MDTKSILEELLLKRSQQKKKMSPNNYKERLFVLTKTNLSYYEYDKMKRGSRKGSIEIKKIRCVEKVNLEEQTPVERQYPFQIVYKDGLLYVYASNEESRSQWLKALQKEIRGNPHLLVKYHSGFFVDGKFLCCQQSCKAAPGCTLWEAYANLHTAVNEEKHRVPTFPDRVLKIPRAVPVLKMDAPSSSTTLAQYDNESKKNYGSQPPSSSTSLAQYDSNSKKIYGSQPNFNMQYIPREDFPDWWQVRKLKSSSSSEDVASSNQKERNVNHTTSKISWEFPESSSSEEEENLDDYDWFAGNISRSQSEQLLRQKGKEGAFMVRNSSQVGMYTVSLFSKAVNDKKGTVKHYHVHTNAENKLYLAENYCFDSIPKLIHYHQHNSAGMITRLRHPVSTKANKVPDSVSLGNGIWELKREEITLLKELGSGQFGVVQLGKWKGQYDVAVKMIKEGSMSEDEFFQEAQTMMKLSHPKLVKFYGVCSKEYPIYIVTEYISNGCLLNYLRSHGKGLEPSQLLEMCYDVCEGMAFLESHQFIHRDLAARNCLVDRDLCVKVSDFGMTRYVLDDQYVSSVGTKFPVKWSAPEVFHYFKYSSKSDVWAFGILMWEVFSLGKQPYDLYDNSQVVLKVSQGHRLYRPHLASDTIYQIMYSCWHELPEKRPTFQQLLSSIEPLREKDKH
The conditions noted are these: at 0.1 µM.

Assay [15] has as its target T1, Cytoplasmic tyrosine-protein kinase BMX (Homo sapiens). The conditions noted are these: at 1 µM.
In assay [16] the target is Protein-tyrosine kinase 6 (Homo sapiens) (UniProt Q13882). The conditions noted are these: at 0.1 µM.
The target is the same in assay [17]. Conditions: at 1 µM.
For assay [18], the target named is Tyrosine-protein kinase BTK (Homo sapiens) (UniProt Q06187). The conditions noted are these: at 0.1 µM.
The target is the same in assay [19]. The conditions noted are these: at 1 µM.
The target in assay [20] is Tyrosine-protein kinase CSK (Homo sapiens) (UniProt P41240). Conditions: at 0.1 µM.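 Further: value given is the averaged percent inhibition of CSK kinase activity, from the GSK PKIS kinase inhibitor set screening panel.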
Sequence of Tyrosine-protein kinase CSK (Homo sapiens) (P41240 2-450 limits assumed): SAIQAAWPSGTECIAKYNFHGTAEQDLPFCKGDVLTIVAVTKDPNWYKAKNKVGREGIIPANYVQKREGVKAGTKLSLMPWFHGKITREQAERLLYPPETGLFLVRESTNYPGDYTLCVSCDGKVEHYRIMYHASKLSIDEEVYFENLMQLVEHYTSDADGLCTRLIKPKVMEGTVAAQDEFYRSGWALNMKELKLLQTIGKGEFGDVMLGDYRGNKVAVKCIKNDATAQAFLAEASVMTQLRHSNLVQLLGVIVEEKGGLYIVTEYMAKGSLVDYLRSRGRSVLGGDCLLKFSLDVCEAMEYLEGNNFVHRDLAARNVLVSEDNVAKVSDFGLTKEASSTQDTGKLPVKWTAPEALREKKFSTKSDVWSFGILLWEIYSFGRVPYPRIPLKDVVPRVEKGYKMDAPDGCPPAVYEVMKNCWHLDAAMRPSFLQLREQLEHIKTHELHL

Sequence of Tyrosine-protein kinase ABL2 (Homo sapiens) (P42684 whole entry): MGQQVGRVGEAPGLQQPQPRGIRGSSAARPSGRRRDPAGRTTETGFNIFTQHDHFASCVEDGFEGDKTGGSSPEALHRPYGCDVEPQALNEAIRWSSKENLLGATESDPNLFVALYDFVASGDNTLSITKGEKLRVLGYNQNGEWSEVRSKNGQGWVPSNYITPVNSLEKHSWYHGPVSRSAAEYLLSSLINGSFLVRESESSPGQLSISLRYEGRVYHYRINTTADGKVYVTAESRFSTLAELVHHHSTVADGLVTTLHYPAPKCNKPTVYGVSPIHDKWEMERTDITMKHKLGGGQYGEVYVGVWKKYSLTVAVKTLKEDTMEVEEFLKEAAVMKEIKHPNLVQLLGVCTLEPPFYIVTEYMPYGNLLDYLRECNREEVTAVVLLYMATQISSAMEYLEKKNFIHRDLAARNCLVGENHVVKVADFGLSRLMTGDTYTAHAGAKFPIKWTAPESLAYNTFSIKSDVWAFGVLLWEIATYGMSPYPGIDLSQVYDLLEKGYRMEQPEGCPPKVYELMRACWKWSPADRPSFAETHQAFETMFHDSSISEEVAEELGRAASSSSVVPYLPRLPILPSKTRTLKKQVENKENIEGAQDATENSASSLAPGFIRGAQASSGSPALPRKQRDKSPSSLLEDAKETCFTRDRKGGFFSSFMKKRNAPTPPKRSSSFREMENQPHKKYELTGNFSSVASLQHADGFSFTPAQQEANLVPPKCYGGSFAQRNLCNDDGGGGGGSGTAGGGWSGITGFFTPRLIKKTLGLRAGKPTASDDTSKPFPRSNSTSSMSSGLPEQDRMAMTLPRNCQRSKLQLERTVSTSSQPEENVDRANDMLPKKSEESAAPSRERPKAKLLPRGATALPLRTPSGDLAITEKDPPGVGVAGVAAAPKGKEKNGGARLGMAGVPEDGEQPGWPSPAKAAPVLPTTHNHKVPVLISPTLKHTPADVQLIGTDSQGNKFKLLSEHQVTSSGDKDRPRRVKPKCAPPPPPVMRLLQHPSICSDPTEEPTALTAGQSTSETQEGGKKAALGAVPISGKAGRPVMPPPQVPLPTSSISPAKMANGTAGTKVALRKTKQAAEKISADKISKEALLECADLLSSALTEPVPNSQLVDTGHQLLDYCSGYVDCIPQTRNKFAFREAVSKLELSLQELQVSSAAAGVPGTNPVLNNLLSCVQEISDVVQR
Sequence of Protein-tyrosine kinase 6 (Homo sapiens) (Q13882 whole entry, looked up): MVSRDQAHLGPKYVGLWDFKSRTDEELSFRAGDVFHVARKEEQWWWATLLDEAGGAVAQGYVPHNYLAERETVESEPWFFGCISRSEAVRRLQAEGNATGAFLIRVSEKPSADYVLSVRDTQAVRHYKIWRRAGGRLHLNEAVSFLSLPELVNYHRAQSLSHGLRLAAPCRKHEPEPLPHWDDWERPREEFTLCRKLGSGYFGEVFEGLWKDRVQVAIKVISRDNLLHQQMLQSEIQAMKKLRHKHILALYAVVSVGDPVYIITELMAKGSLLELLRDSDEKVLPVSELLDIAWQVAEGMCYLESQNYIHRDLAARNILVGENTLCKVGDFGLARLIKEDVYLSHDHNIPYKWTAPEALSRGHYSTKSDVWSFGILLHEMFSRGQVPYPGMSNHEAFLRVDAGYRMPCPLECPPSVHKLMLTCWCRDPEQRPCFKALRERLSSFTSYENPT
Sequence of Tyrosine-protein kinase BTK (Homo sapiens) (Q06187 whole entry): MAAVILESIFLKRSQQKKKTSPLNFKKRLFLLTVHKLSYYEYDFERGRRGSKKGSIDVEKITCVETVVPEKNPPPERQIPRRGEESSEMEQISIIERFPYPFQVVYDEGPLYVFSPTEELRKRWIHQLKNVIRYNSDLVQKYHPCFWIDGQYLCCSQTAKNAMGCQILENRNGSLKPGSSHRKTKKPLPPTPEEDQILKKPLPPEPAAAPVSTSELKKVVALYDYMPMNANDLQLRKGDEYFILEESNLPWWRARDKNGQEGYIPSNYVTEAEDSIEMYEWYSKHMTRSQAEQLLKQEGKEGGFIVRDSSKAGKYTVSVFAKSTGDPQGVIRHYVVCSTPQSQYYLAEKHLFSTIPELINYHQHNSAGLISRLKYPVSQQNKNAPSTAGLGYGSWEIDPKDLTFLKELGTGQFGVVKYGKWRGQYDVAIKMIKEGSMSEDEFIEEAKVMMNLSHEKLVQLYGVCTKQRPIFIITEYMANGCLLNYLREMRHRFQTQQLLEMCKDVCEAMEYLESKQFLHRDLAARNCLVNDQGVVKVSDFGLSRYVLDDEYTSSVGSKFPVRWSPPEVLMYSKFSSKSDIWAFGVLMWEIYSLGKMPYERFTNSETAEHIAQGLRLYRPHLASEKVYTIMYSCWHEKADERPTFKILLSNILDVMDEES
Sequence of ALK tyrosine kinase receptor (Homo sapiens) (Q9UM73 19-1620 limits assumed): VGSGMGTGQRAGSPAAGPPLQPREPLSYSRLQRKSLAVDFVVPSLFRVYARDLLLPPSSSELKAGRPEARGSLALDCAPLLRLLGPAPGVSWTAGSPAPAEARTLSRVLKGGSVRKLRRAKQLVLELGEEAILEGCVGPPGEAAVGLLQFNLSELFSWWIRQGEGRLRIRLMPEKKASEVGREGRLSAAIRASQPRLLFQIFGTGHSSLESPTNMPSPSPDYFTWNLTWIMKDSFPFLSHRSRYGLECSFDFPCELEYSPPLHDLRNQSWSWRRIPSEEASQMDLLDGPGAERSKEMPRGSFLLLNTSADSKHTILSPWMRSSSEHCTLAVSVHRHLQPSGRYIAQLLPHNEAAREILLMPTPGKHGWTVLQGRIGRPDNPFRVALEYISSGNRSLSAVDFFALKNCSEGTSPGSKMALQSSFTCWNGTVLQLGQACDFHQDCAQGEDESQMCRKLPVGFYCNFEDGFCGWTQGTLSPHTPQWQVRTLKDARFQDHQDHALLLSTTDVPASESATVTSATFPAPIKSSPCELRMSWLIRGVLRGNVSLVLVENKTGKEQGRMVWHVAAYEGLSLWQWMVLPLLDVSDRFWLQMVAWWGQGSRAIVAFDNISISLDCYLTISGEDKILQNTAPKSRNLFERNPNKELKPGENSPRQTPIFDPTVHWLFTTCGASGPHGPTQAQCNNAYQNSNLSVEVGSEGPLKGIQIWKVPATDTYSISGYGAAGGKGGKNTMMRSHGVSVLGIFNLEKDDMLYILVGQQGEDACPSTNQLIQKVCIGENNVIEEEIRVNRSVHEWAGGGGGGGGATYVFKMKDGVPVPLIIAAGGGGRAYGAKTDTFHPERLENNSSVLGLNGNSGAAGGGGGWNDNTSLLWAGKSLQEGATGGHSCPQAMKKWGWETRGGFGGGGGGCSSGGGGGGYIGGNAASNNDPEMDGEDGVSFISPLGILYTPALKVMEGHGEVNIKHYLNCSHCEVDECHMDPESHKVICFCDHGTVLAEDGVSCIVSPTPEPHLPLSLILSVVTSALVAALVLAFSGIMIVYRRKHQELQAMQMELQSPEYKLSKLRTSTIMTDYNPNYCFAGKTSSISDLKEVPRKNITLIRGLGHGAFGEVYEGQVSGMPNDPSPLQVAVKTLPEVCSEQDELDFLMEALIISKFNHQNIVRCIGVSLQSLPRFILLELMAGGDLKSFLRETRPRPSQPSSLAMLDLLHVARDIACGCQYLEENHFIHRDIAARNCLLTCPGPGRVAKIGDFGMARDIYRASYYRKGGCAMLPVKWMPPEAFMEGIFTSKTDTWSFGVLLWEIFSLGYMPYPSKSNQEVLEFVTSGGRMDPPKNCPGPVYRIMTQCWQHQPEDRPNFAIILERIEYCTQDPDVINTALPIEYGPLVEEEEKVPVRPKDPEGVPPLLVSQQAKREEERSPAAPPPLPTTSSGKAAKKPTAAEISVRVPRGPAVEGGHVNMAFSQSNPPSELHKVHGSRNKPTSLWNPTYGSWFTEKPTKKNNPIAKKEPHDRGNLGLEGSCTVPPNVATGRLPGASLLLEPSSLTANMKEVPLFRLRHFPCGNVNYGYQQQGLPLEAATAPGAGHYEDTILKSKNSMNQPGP
Sequence of Tyrosine-protein kinase Blk (Homo sapiens) (P51451 2-505 limits assumed): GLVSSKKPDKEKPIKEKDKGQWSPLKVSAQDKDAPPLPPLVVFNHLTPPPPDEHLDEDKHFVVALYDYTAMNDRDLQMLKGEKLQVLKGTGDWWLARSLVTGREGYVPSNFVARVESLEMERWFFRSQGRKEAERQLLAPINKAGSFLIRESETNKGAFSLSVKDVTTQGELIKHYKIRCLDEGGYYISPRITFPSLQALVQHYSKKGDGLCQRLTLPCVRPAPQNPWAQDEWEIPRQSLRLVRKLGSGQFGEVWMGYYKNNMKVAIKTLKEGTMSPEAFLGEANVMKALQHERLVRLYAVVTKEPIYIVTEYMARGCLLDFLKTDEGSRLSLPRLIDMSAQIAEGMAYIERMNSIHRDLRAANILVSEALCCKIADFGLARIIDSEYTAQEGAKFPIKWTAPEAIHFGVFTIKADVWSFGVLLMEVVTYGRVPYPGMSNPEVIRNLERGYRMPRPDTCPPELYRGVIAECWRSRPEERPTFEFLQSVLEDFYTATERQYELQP

In general, inhibition refers to the relative decrease from the control value, in per cent. On to `CNC(=O)c1cncc(/C=C/c2c(C)cccc2C)c1`, for which the inhibition in assay [1] is 2.52%; in [2], 21.9%; in assay [3], 70.3%; in assay [4], 6.54%; in assay [5] it was 57.3%; in [6], -3.56%. Moreover, the inhibition was -1.77% in [7]; 7.09% in assay [8]; 51.3% in [9]; -0.01% in assay [10]; 3.27% in [11]; -1.68% in [12]. Besides, the inhibition in assay [13] was 16.2%; in assay [14] it was 6.81%; in [15], 42.4%; in assay [16], 13.4%; in assay [17] it was 61.9%; in assay [18] it was -1.07%. The inhibition came to 7.27% in assay [19] and 5.83% in [20].
For `Fc1ccc(-c2ncn(CCCN3CCOCC3)c2-c2ccncc2)cc1`, the inhibition is -0.98% in assay [1]; -0.87% in assay [2]; 0.03% in assay [3]; 1.14% in assay [4]; 0.89% in assay [5]; 1.45% in assay [6]. For the same compound, the inhibition in assay [7] was -0.45%; in assay [8] it was 1.71%; in assay [9], 5.07%; in assay [10], -0.1%; in assay [11], 1.84%; in [12] it was -0.04%. Further, the inhibition in [13] was 1.04%; in assay [14], 1.9%; in assay [15], -0.36%; in assay [16], -4.64%; in assay [17] it was -0.48%; in [18], -0.91%. Further, the inhibition in assay [19] is 2.71%; in assay [20] it was -2.06%.
For `COc1ccc(-c2ccc3c(NC(=O)C4CC4)n[nH]c3n2)cc1`, the inhibition in [1] worked out at 21.2%; in assay [2], 2.3%; in assay [3] it was 9.63%; in [4] it was 2.39%; in [5], 19.3%; in assay [6], 1.28%. The inhibition was 1.76% in assay [7]; 2.81% in [8]; 8.05% in assay [9]; -1.95% in [10]; -2.35% in assay [11]; 1.52% in assay [12]. The inhibition in assay [13] stood at 2.8%; in [14], 3.4%; in [15], 2.59%; in assay [16] it was 0.93%; in [17], 2.88%; in assay [18] it was 0.22%. Also, the figures for the inhibition in assay [19] and in assay [20] were -0.23% and 0.42%, respectively.
For `O=C(Nc1n[nH]c2nc(-c3ccco3)ccc12)C1CC1`, the inhibition was 12.8% in assay [1]; 4.47% in [2]; 7.45% in assay [3]; 3.94% in assay [4]; 14% in assay [5]; 1.35% in [6]. Moreover, the inhibition amounted to 2.65% in [7]; 4.39% in assay [8]; 6.13% in assay [9]; 2.04% in [10]; 5.23% in [11]; 0.69% in assay [12]. In addition, the inhibition in assay [13] is 5.1%; in [14], -0.85%; in [15] it was 1.83%; in [16], 2.56%; in [17] it was 1.59%; in assay [18], 0.36%. For the same compound, the results for the inhibition in assay [19] and in [20] were 0.7% and 0.84%, respectively.
As for `NS(=O)(=O)c1ccc(Nc2cc(-c3ccc(O)c(F)c3)n[nH]2)cc1`, the inhibition in assay [1] is 22.8%; in assay [2], 2.85%; in [3], 35.6%; in [4], 0.38%; in assay [5], 34.8%; in [6], -2.35%. Further, the inhibition in assay [7] is 8.38%; in assay [8], 0.56%; in assay [9], 16.9%; in assay [10], 1.86%; in [11] it was 1.05%; in assay [12], -1.01%. For the same compound, the inhibition in assay [13] was 12.1%; in assay [14] it was -5.24%; in assay [15], -1.41%; in assay [16], -4.55%; in assay [17], -9.05%; in assay [18], -1.3%. For the same compound, the inhibition is -0.82% in assay [19] and -8.87% in assay [20].
For the compound `COc1cc(Nc2ncc3c(C)nc(-c4cccc(Oc5ccccc5)c4)n3n2)cc(OC)c1OC`, the inhibition in assay [1] was 3.35%; in [2] it was 4.25%; in [3], 2.77%; in [4], 2.33%; in [5], 3.84%; in assay [6] it was 1.5%. The inhibition worked out at 12.7% in [7]; 2.57% in [8]; 0.57% in assay [9]; 0.02% in assay [10]; 4.22% in assay [11]; 0.63% in assay [12]. Besides, the inhibition in assay [13] worked out at 4.56%; in assay [14], 0.46%; in assay [15], 4.17%; in assay [16] it was 1.26%; in assay [17], 1.89%; in [18], 1.08%. Moreover, the inhibition was 1.57% in [19] and 4.01% in assay [20].
As to `COc1ccc2ncn(-c3cc(O[C@H](C)c4ccccc4Cl)c(C(N)=O)s3)c2c1`, the inhibition in assay [1] was 3.67%; in assay [2], 2.13%; in assay [3] it was 4.15%; in assay [4] it was -0.74%; in [5], 0.5%; in assay [6], -1.6%. Besides, the inhibition was 0.59% in [7]; -1.99% in assay [8]; -0.05% in [9]; -9.61% in assay [10]; -8.67% in assay [11]; -1.08% in assay [12]. For the same compound, the inhibition in [13] is -2.12%; in assay [14], 3.14%; in assay [15], 4.61%; in assay [16], -0.06%; in assay [17] it was 4.71%; in assay [18], -4.3%. The inhibition was -3.34% in [19] and 4.64% in assay [20].
